# Hits are enriched below; roughly 1.4% of the tested compounds scored in any of these assays.
# eLon inh – inhibits E. coli Lon protease. P0A9M0. purified E. coli Lon protease, fluorescence polarization. inhibition, % at 7.94 µM. 360,000 compounds, 0.42% hits; in the data active = inhibition above about 13%, passing the limit was not always enough;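 note: 0% = enzyme with probe and DMSO and 100% = no enzyme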
# EBV gp42 inh – EBV gp42 inhibition | inhibition, % (tested at 21.74 µM) | Q1HVG2 | 220,000 compounds, 0.42% hits | Fluorescence polarization binding assay, mP read-out; in the data active = inhibition above about 50%
# Target sequence (Q1HVG2 whole entry, looked up): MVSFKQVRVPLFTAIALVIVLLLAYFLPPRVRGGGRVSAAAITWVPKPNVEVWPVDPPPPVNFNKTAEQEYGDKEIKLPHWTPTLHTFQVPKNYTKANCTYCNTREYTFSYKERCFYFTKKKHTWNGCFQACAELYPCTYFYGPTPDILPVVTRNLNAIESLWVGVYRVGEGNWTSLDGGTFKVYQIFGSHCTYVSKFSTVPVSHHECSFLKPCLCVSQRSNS
# Bcl-xL primary – Bcl-xL (human) inhibition; inhibition, % at 10.9 µM; 320,000 compounds, 0.7% hits; GST-Bcl-xL / FITC-Bim BH3 peptide fluorescence polarization; Q07817;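 active = inhibition above the mean of all tested compounds plus 3 SD, cutoff set per campaign, cut at about 30% in these data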;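 note: 0% = DMSO wells and 100% = unlabeled Bim-BH3 peptide competitor; inhibitors lower millipolarization by displacing the labeled peptide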
# Target sequence (Q07817 whole entry, looked up): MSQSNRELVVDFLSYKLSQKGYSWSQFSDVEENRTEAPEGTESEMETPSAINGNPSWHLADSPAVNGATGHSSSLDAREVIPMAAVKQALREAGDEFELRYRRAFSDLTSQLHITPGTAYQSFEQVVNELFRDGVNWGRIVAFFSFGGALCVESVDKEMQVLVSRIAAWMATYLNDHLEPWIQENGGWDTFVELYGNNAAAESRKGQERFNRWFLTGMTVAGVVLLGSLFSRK
# MEX-5 binding – C. elegans MEX-5 TCR-2 RNA binding activity; activity score (negative = inhibition of binding), % at 10 µM; 300,000 compounds, 0.38% hits; MEX-5/FITC-TCR2 RNA binding, fluorescence polarization; active compounds read low;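 active = inhibition past about -25% in most replicates, and total fluorescence under double the plate's negative control median, limit read from the data; inconclusive = replicates evenly split on the limit, or fluorescence at least double controls; inactive = too little inhibition in most replicates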;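 note: 0% = DMSO and -100% = 5 µM competing unlabeled TCR2 RNA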
# MCL1-BIM inh – MCL1-BIM-BH3 interaction inhibition (human) | Q07820 | GST-MCL1 / FITC-Bim-BH3 fluorescence polarization | inhibition, % at 10.9 µM | 320,000 compounds, 0.68% hits | AID 2057;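 active = inhibition above the mean inhibition of all tested compounds plus 3 SD, set per campaign, cut at about 40% in these data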;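 note: 0% = DMSO wells and 100% = unlabeled Bim-BH3 peptide control; higher means more loss of mP so more displacement of Bim peptide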
# GLD-1 TGE inh – GLD-1-TGE RNA interaction inhibition (C. elegans) | Q17339 | purified GLD-1 + fluorescein TGE RNA, fluorescence polarization | inhibition, % at 5.96 µM | 320,000 compounds, 0.44% hits;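 active = percent inhibition above a per-plate cutoff, the plate mean of test compounds plus 3 SD, cut at about 30% in these data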;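 note: 0% = DMSO wells with GLD-1 and probe and 100% = wells lacking GLD-1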
# eLon confirm – E. coli Lon inhibition confirmation; shares compounds with eLon inh; 1,400 compounds, 31% hits; inhibition, % at 7.94 µM; purified E. coli Lon, fluorescence polarization; in the data active = inhibition above about 16%;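 note: 0% = enzyme with probe and DMSO and 100% = no enzyme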
# * marks the source's active call; other numbers are inactive results; ? = inconclusive; . = not tested or not shown; + = active, no number; ! = not confirmed by another sample.
SMILES,eLon inh,EBV gp42 inh,Bcl-xL primary,MEX-5 binding,MCL1-BIM inh,GLD-1 TGE inh,eLon confirm
Nc1nc(NCCO)nc(NC2CCCCC2)c1[N+](=O)[O-],43*,.,0,3,-4,-1,-6
CC1=NN(c2ccc(C)cc2)C(=O)/C1=C/c1ccc(-c2cc([N+](=O)[O-])ccc2O)o1,-10,.,.,0,.,.,.
O=C(Nc1cccc(S(=O)(=O)N2CCCCCC2)c1)C1CC(=O)N(c2ccc3c(c2)OCCO3)C1 (centres undefined),22*,.,-6,0,-1,1,-14
N#Cc1c(-c2ccncc2)c2c([nH]c1=S)CCCC2,-7,-20,8,-3,1,3,.
COc1ccc(CC2(CO)CCN(Cc3cccc4nccnc34)CC2)cc1,1,0,-2,3,1,-5,.
CCc1nnc(NC(=O)C2c3ccccc3Oc3ccccc32)s1,19*,0,0,3,-6,5,-32
CCn1cc(CN2CCC(n3nccc3NC(=O)c3ccccc3C)CC2)c(C)n1,45*,.,4,0,3,0,-5
Cc1cnc(C(=O)OCC(=O)Nc2ccc(OCc3ccccc3)cc2)cn1,1,.,5,.,0,0,.
Cn1cccc1C1Nc2ccccc2NC2=C1C(=O)CC(C)(C)C2 (centres undefined),39*,1,3,1,8,9,-10
CCC(C)(C)NC(=O)c1ccc2c(c1)N(CC(=O)N1CCCC1)C(=O)C(C)(C)O2,-4,.,2,-2,-2,2,.
COc1cc(OC)c(-c2c3cc(O)c(=O)cc-3oc3cc(O)c(O)cc23)cc1OC,20*,-128,11,.,-44,-88,-54
CC1CCN(C(=O)C2CCN(c3ncnc4c3nc3n4CCCCC3)CC2)CC1,20*,.,6,0,6,3,-1
Fc1ccc2nc(Nc3ccccc3)sc2c1,15*,4,6,.,3,-2,6
Cc1cccn2c(=O)c3cc(C(=O)NCC4CCCO4)c(=N)n(CCN4CCOCC4)c3nc12 (centres undefined),7,-21,0,-6,-1,-8,.
Cc1c(C(=O)O)c(O)cc2c1C(=O)c1c(O)c([C@@H]3O[C@H](CO)[C@@H](O)[C@H](O)[C@H]3O)c(O)c(O)c1C2=O,45*,.,.,.,.,11,22*
CCOC(=O)c1c(C)oc2c1c(C=NCCC(=O)O)c(O)c1ccccc12,15*,-16,22,-9,18,-2,30*
CCN(N=O)c1ccc(C=C2C=Cc3ccccc32)cc1,-12,.,.,.,.,.,.
CN(C)CCCn1c2c3ccccc3ccc2c2oc(=O)c3ccccc3c21,+,.,.,.,.,.,23*
O=C(N=Nc1c(O)[nH]c2ccc(Br)cc12)c1ccccc1-n1cccc1,24*,-2,2,0,3,6,4
CCn1nnc(C(=O)O)c1C(=O)O,16*,-7,5,-1,0,4,-8
O=C(CCN1C(=O)c2ccccc2S1(=O)=O)Nc1ccc(F)c([N+](=O)[O-])c1,-1,.,0,4,1,3,.
N#Cc1cccc(NC(=O)c2cc(C3CCCCN3C(=O)c3cccs3)on2)c1 (centres undefined),15*,.,.,.,.,.,-3
Cc1nc2c3ccccc3nc(NNC(=O)CCC(=O)NCCC(C)C)n2n1,10,-7,5,-4,11,-3,.
C=CCOc1ccc(CNCC2CCCO2)cc1 (centres undefined),54*,.,5,0,9,-2,5
CC(C)CNc1c(N)n(CC(C)C)c(=O)[nH]c1=O,-3,25,.,.,.,.,.
SMILES,eLon inh,EBV gp42 inh,Bcl-xL primary,MEX-5 binding,MCL1-BIM inh,GLD-1 TGE inh,eLon confirm
COc1cccc2c1C(=O)c1c(O)c3c(c(O)c1C2=O)CC(O)(C(C)=O)CC3OC1CC(O)C(O)C(C)O1 (centres undefined),+,.,.,.,.,.,+
Cc1cc(Cl)ccc1OCC(=O)NNC(=O)c1cnccn1,10,4,3,-5,4,6,.
CCC(CC)C(=O)OCC(=O)Nc1cccc([N+](=O)[O-])c1,16*,0,0,3,-4,4,2
O=c1c(-c2cc3ccccc3o2)[n+]([O-])c2ccccc2n1OCc1ccccn1,20*,46,11,-4,11,28,8
CC(C)CCNC(=O)NC(=O)COc1ncnc2sccc12,-6,-7,5,-4,5,4,.
COc1cc(N)c2ncsc2c1,18,.,.,.,.,.,.
Cc1ccc(-n2ncc3c2CC(C)(C)CC3NC(=O)c2ccncc2)cc1 (centres undefined),-2,.,5,1,4,2,.
COC(=O)Cn1cnc2c(oc3ccccc32)c1=O,22*,.,11,-1,0,5,-2
Nc1nc(C2C(=O)CCCC2=O)cs1,30*,-16,10,-5,9,10,16
COc1ccc(CNC(=O)COC(=O)c2cc(-c3ccco3)nc3ccccc23)cc1,.,15,.,.,.,.,.
O=C(NC(=S)NNS(=O)(=O)c1ccccc1)c1cccnc1,17,0,6,?,5,6,.
Cc1nc2ccccc2c(=O)n1CCCN1CCOCC1,3,-6,0,-1,-3,-1,.
O=C(c1cc(COc2ccc(F)cc2F)on1)N1C[C@H]2CC[C@H]1C2,24*,.,0,1,1,1,-6
Cc1ccc(S(=O)(=O)N2CCC(C(=O)OC(C)C(=O)NCc3ccccc3)CC2)cc1C (centres undefined),0,.,-1,4,-9,4,.
CN(C)CCCN1C(=O)C2CCc3[nH]c4ccccc4c3C2C1=O (centres undefined),24*,1,7,.,8,1,-2
O=S(=O)(c1ccccc1)N1CCN(Cc2ccccc2)c2ccccc21,34*,.,.,.,.,.,-1
CN(C(=O)COC(=O)Cc1ccc(Cl)cc1)C1CCCCC1,-14,.,.,.,.,2,.
COc1ccc(CN2C(=O)C(CC(=O)NC(c3ccccc3)c3ccccc3)CC(C(=O)N(C)C)=C2C)cc1 (centres undefined),-2,.,.,.,.,.,.
COc1cc(NC(=O)CSc2nc3c(c(=O)[nH]2)CCCC3)cc(OC)c1OC,16*,-2,3,1,5,-1,1
CCC(C)CNC(=O)c1cccc(OC2CCN(CC(C)(C)C)CC2)c1 (centres undefined),0,.,6,-5,9,-4,.
C#CCNC(=O)C1=C[C@@H](c2coc3ccccc3c2=O)C[C@@H](OCCCCO)O1,19*,-15,2,1,1,2,29*
CCN(CC)c1ccc(/C=N/NC(=O)c2cc3ccccc3[nH]2)cc1,16*,.,2,1,18,3,9
COC(=O)COc1ccc2c(-c3ccc(OC)cc3)cc(=O)oc2c1,-2,3,0,3,-7,-1,.
